Data published in PubChem BioAssay AID1851 (National Center for Advancing Translational Sciences (NCATS), 2009).
Screen size: about 16,000 compounds; about 5,100 (32%) were called active. Not shown: some 25% with an inconclusive outcome. Some of the results follow. A number with no mark means an inactive call. The call rests on the fitted dose curve; in most records, active means well fitted curve in the direction sought with a large enough effect; inconclusive means small, poorly fitted or top-dose-only effect, or effect the other way; inactive means no such curve, though single readings can be large or run the other way.

target: Cytochrome P450 3A4 (Homo sapiens) (UniProt P08684); assay: Cytochrome panel assay with activity outcomes; details: recombinant CYP, pro-luciferin dealkylation, luminescence, p450-cyp3a4; series mostly up to 57.1 µM; activity, negative = inhibition: at the top concentration
On the % scale 0 is the no-effect control and ±100 the full control effect.

Sequence of Cytochrome P450 3A4 (Homo sapiens) (P08684 whole entry, looked up): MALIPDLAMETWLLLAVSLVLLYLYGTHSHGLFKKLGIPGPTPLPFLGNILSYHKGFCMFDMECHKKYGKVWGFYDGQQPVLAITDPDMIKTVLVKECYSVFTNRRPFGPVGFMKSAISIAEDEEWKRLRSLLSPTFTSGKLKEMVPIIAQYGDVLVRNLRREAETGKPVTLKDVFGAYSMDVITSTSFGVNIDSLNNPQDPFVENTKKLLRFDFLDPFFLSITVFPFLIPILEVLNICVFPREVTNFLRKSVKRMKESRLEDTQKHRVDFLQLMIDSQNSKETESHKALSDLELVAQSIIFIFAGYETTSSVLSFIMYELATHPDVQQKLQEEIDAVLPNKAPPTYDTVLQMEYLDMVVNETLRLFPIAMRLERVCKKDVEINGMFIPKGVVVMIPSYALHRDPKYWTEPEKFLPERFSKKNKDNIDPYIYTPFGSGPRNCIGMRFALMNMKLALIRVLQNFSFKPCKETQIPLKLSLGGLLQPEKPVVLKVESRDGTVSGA

Structure (SMILES)	AC50	activity, negative = inhibition
N[C@H](Cc1c[nH]c2ccccc12)P(=O)(O)O	–	-2.01% [at 11.4 µM]
C[C@H](N)c1cccc(Cl)c1Cl	25.1 µM (active)	–
C[N+](C)(C)CCCCCC[N+](C)(C)C	–	-2.76% [at 25.6 µM]
COc1ccc(C2NCc3ccc4c(c3-n3cccc32)OCO4)cc1OC (stereo not drawn)	5.01 µM (active)	–
C[As+](C)(c1ccc(Br)c([N+](=O)[O-])c1)c1ccc(Br)c([N+](=O)[O-])c1.O=[N+]([O-])O	–	-4.86% [at 11.4 µM]
CC(C)CCn1c(N)c(C(=O)NCc2cccs2)c2nc3ccccc3nc21	–	-19.7% [at 2.29 µM]
Cc1ccc(C2(c3ccc(C)c(O)c3C)CCN(C)CC2)c(C)c1O	–	-1.39% [at 11.4 µM]
CC[C@]1(OC(=O)CN)C(=O)OCc2c1cc1n(c2=O)Cc2cc3ccccc3nc2-1	–	-27% [at 11.4 µM]
CCN(CCCl)Cc1ccccc1Br	–	-11.1%
c1ccc(CCN2CCCCCC2)nc1	–	-14.2% [at 11.4 µM]
CN(C)C(=O)Oc1ccc[n+](C)c1	–	0.854%
CCNC(=O)O/N=C(\C)c1sc(-c2ccccc2)nc1C	–	-25.9%
C(=C/c1ccccc1)/CN1CCN(CCOC(c2ccccc2)c2ccccc2)CC1	–	-20.7%
O=C1OC(=O)[C@@H]2[C@@H]1[C@@H]1CC[C@H]2O1	–	7.25%
COc1ccccc1N1CCNCC1	–	4.12%
CC(O)(CS(=O)(=O)c1cccc(C(F)(F)F)c1)C(=O)Nc1cccc(C(F)(F)F)c1 (stereo not drawn)	1.41 µM (active)	–
NC(N)=NN=Cc1c(Cl)cccc1Cl	–	-25.5%
CCNC[C@H](O)c1cccc(O)c1	–	-7.75% [at 25.6 µM]
CCCCCC[C@H]1C(=O)O[C@H](C)[C@H](NC(=O)c2cccc(NC=O)c2O)C(=O)O[C@@H](C)[C@H]1OC(=O)CC(C)C	5.01 µM (active)	–
COc1cc(CCN)ccc1O	–	-4.42%
C[C@@H](Cc1cccc(C(F)(F)F)c1)NCCCc1ccccc1	5.01 µM (active)	–
c1csc(CN2CCCC3(CCNCC3)C2)n1	–	-39.5%
CS(=N)(=O)CC[C@H](N)P(=O)(O)O (stereo partly drawn)	–	1.43% [at 11.4 µM]
